HT1080 IDH1KD tx = qHTS for induction of synthetic lethality in tumor cells producing 2HG: qHTS for the HT-1080-IDH1KD cell line | 360,000 tested, 2% active | HT-1080 IDH1 knockdown viability, ATP luminescence, 48 h | Potency, µM (titrated, usually from 46.1 µM), inactives show at the top dose activity, negative = toxicity, most hits filed as cytotoxic;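 also: 0% = DMSO wells and -100% = cell-free medium wells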
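IDH1KD HT-1080 cells, 750/well, RPMI + 5% FBS; compound pinned after 2 h settling; 48 h, 37 °C; CellTiter-Glo luminescence; % activity normalised to DMSO and no-cell wells; curves fitted, classed by r2 and efficacy.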
TGFb SMAD3 inh = qHTS for Inhibitors of TGF-b; AID 588855, 2011; Potency, µM (titrated, usually from 46.1 µM), for the others: top-dose activity, negative = inhibition, actives largely listed as inhibitors; 410,000 tested, 1.2% active; HepG2 CAGA-GFP TGF-b/SMAD3 reporter, GFP fluorescence, 18 h; TGF-beta stimulated, 500 pg/mL final; also: % is scaled to controls: 0 for no effect and ±100 for the full control effect; nearly all actives have a fitted effect of over 65% in size
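Read-out: total well GFP (ex488/em500-530) summed from mean per-cell fluorescence. Cells: HEPG2 CAGA-GFP, 1% FBS DMEM, 18 h at 37 degrees C with 500 pg/mL final TGF-beta. Unstimulated wells served as the full-inhibition control; stimulated DMSO wells = 0%.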
HepG2 tox = qHTS for Inhibitors of TGF-b: Cytotox Counterscreen | HepG2 CAGA-GFP viability, ATP luminescence, 18 h | Potency, µM (titrated, usually from 46.1 µM), inactives show top-dose activity change, negative = cytotoxicity, hits mostly cytotoxic | 410,000 tested, 0.76% active | AID 588856, 2011
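CellTiter-Glo luminescence gave cytotoxicity after 18 hours at 37 degrees C. The cells were HepG2 CAGA-GFP in 1% FBS DMEM, stimulated with 500 pg/mL TGF-beta after compound addition. %Activity was normalised to no-cell wells (complete cell-killing) and DMSO (no toxicity), and curves were fitted and classified.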
HT1080-NT tox = qHTS for induction of synthetic lethality in tumor cells producing 2HG: qHTS for the HT-1080-NT fibrosarcoma cell line; AID 686970, 2013; 360,000 tested, 1.6% active; Potency, µM (titrated, usually from 46.1 µM), for the others: top-dose activity, negative = less viability, usual class: cytotoxic; HT-1080-NT fibrosarcoma viability, CellTiter-Glo ATP luminescence, 48 h;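 also: NT is the 2HG producing partner of a matched IDH1 knockdown line; 0% = DMSO-treated cells and -100% = media-only wells without cells; nearly all actives have a fitted effect of over 55% in size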
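HT-1080-NT; 750 cells/well; 5% FBS RPMI; 48 h compound, 37 degrees C; CellTiter-Glo luminescence; curve fitting and curve-class assignment.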
TDP1 cell noCPT = qHTS for Inhibitors of human tyrosyl-DNA phosphodiesterase 1 (TDP1): qHTS in cells in absence of CPT. DT40 Tdp1-/- hTDP1 cells, no CPT, ATP luminescence, 48 h. Potency, µM (doses to about 46.2 µM), for inactives: top-dose activity change, negative = growth inhibition, most hits filed as inhibitors. 420,000 tested, 15% active. AID 686978, 2013; also: % is scaled to controls: 0 for no effect and ±100 for the full control effect; nearly all actives have a fitted effect of over 55% in size
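Luminescent ATP content (CellTiter-Glo) served as the growth readout. Knockout chicken DT40 cells expressing human TDP1 were exposed to compounds without camptothecin for a minimum 48 hr at 37 °C.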
DT40 TDP1 CPT = qHTS for Inhibitors of human tyrosyl-DNA phosphodiesterase 1 (TDP1): qHTS in cells in presence of CPT | 420,000 tested, 12% active | Potency, µM (doses to about 46.2 µM), without a hit: at the highest dose activity change, negative = growth inhibition, most hits filed as inhibitors | chicken DT40 Tdp1-/-;hTDP1 cells + 20 nM CPT, ATP luminescence, 48 h; also: % is scaled to controls: 0 for no effect and ±100 for the full control effect; nearly all actives have a fitted effect of over 55% in size
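Chicken DT40 Tdp1-/- cells stably complemented with human TDP1 were seeded at 400 cells/well in medium containing 20 nM camptothecin, exposed to pin-transferred compounds, and grown at 37 °C for at least 48 hr. Viability was read as ATP luminescence.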
* hit, by the source's call. Shown are actives, neighbours in structure and some others; about 17% of the full set was active somewhere. Calls follow the shape of the dose curve; as a rule, active = well fitted curve in the direction sought with a large enough effect; inconclusive = small, poorly fitted or top-dose-only effect, or another doubt; inactive = no such curve, though single readings can be large; an effect the other way counts as inactive or inconclusive. Potency is read from the fitted curve at half-maximal effect.

How did CCOC(=O)c1nc(Nc2ccc(OC)cc2)c2ccccc2n1 do in these assays?
HT1080 IDH1KD tx: -4%; TGFb SMAD3 inh: 11%; HepG2 tox: -2%; HT1080-NT tox: 5%; TDP1 cell noCPT: 21µM*; DT40 TDP1 CPT: inconclusive

What do the screens show for `Cc1ccc(NC(=O)CC2Nc3ccccc3NC2=O)cc1Cl` (stereo not drawn)?
HT1080 IDH1KD tx: 21µM*; TGFb SMAD3 inh: inconclusive; HepG2 tox: -47%; HT1080-NT tox: 21µM*; TDP1 cell noCPT: inconclusive; DT40 TDP1 CPT: inconclusive

How did CC[N+]1(CC)CC2=Cc3c(ccc4ccccc34)CC2C1 (stereo not drawn) do in these assays?
HT1080 IDH1KD tx: -5%; TGFb SMAD3 inh: 22%; HepG2 tox: 2%; HT1080-NT tox: 4%; TDP1 cell noCPT: 21µM*; DT40 TDP1 CPT: inconclusive

What do the screens show for `CCc1ccccc1OCC(=O)Nc1cc(S(=O)(=O)N2CCOCC2)ccc1N1CCCCC1`?
HT1080 IDH1KD tx: -19%; TGFb SMAD3 inh: -1%; HepG2 tox: 8%; HT1080-NT tox: inconclusive; TDP1 cell noCPT: 7.3µM*; DT40 TDP1 CPT: 23µM*

Results for Cc1cccc(N2C(=O)CSC23C(=O)N(Cc2cccc(C(F)(F)F)c2)c2ccccc23)c1 (stereo not drawn) ?
TGFb SMAD3 inh: inconclusive; HepG2 tox: -13%; TDP1 cell noCPT: 16µM*; DT40 TDP1 CPT: 18µM*

How did COc1ccc2cc3cc(C(=O)N4CCCCCC4)oc3nc2c1 do in these assays?
HT1080 IDH1KD tx: -7%; TGFb SMAD3 inh: 3%; HepG2 tox: -13%; HT1080-NT tox: -14%; TDP1 cell noCPT: inconclusive; DT40 TDP1 CPT: inconclusive

What do the screens show for `Cc1ccc(NC(=O)CCn2cccc2)cc1Cl`?
HT1080 IDH1KD tx: 7%; TGFb SMAD3 inh: -16%; HepG2 tox: 14%; HT1080-NT tox: 1%; TDP1 cell noCPT: -8%; DT40 TDP1 CPT: -7%

How did CCOc1ccc(C2C(C(=O)c3ccc(C)o3)=C(O)C(=O)N2c2cc(C)on2)cc1OC (stereo not drawn) do in these assays?
HT1080 IDH1KD tx: -4%; TGFb SMAD3 inh: 2%; HepG2 tox: 2%; HT1080-NT tox: 0%; TDP1 cell noCPT: 19%; DT40 TDP1 CPT: -9%

How did O=C(NCC12CC3CC(CC(C3)C1)C2)c1cc2n(n1)C(C(F)(F)F)CC(c1ccco1)N2 (stereo not drawn) do in these assays?
HT1080 IDH1KD tx: -22%; TGFb SMAD3 inh: -19%; HepG2 tox: -104%; HT1080-NT tox: inconclusive; TDP1 cell noCPT: 15µM*; DT40 TDP1 CPT: 10µM*

How did CCOC(=O)C1=C(CNCc2ccc(C)cc2)NC(=O)NC1c1ccc(OC)cc1 (stereo not drawn) do in these assays?
HT1080 IDH1KD tx: 9.2µM*; TGFb SMAD3 inh: -8%; HepG2 tox: -6%; HT1080-NT tox: inconclusive; TDP1 cell noCPT: 21µM*; DT40 TDP1 CPT: 21µM*

How did COc1ccc(C(=O)Nc2cccc(C(=O)NCc3ccccc3)c2)cc1 do in these assays?
HT1080 IDH1KD tx: inconclusive; TGFb SMAD3 inh: -15%; HepG2 tox: -31%; HT1080-NT tox: -24%; TDP1 cell noCPT: inconclusive; DT40 TDP1 CPT: 21µM*

How did O=c1cc(CSc2nnc(Nc3ccccc3)s2)nc2sccn12 do in these assays?
HT1080 IDH1KD tx: inconclusive; TGFb SMAD3 inh: inconclusive; HepG2 tox: -14%; HT1080-NT tox: inconclusive; TDP1 cell noCPT: inconclusive; DT40 TDP1 CPT: inconclusive

How did COc1ccc(CC(=O)Nc2ccc(N3CCCC3)c(C)c2)cc1 do in these assays?
HT1080 IDH1KD tx: -1%; TGFb SMAD3 inh: 6%; HepG2 tox: 3%; HT1080-NT tox: -1%; TDP1 cell noCPT: inconclusive; DT40 TDP1 CPT: inconclusive

Assay outcomes from PubChem.
